Measured values from paper PMC7862700, “An all-to-all approach to the identification of sequence-specific readers for epigenetic DNA modifications on cytosine”.

Columns and labels:
Assay in all cases: DAPPL (digital affinity profiling via proximity ligation, sequencing); 10 mM Tris-HCl pH 7.5, 50 mM NaCl, 1 mM DTT, 4% glycerol, room temperature, 30 min; GST-TFs on glutathione beads, 16-mer random dsDNA library, 0.1% formaldehyde crosslink after washing; high values mean tight binding
Conditions in all cases: protein: recombinant; tags: N-terminal GST; dsDNA, one strand shown
FLI1 = target: T1, FLI1 (Homo sapiens, UniProt Q01543 1-452)
T1 sequence: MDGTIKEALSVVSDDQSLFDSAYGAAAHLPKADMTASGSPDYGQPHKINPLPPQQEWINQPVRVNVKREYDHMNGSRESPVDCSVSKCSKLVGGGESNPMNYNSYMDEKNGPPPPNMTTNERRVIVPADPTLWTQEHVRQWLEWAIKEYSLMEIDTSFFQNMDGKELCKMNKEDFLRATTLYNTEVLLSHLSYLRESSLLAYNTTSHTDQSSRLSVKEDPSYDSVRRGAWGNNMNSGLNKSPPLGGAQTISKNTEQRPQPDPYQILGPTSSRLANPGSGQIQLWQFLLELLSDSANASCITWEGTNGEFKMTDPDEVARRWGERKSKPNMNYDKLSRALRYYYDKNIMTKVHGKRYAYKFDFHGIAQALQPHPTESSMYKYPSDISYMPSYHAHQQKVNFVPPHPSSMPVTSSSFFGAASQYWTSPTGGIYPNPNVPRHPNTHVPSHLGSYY
Procedure, shortened: (§1)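 Binding signal is defined as a hexamer's read frequency for one factor over its frequency for the tag-only sample. To obtain reads, GST-fused human transcription factors were expressed in yeast, captured on glutathione beads, barcoded with DNA and pooled with that sample. Pools met 200 nmole of a 16-mer random double-stranded DNA library in Tris/NaCl/DTT/glycerol buffer for 30 min at room temperature before washing, 0.1% formaldehyde crosslinking, proximity ligation (BsaI/T4 ligase, 1 h, 37 °C), PCR and Illumina NextSeq500 sequencing.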

ELK1 = target: T2, ELK1 (Homo sapiens, UniProt P19419 1-428)
T2 sequence: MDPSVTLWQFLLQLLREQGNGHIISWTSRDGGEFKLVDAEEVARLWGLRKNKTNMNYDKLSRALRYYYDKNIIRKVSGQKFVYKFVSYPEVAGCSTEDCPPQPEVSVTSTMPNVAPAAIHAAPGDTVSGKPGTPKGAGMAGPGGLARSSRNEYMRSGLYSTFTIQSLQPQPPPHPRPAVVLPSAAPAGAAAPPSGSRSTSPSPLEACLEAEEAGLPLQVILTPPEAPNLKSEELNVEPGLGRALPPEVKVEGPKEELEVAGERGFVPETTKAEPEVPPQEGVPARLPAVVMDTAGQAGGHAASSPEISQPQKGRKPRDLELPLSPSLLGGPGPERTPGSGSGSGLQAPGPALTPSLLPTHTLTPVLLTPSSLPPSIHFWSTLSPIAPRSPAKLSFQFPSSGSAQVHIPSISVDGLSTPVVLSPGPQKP
Procedure, shortened: as §1

GABPA = target: T3, GABPA (Homo sapiens, UniProt Q06546 1-454)
T3 sequence: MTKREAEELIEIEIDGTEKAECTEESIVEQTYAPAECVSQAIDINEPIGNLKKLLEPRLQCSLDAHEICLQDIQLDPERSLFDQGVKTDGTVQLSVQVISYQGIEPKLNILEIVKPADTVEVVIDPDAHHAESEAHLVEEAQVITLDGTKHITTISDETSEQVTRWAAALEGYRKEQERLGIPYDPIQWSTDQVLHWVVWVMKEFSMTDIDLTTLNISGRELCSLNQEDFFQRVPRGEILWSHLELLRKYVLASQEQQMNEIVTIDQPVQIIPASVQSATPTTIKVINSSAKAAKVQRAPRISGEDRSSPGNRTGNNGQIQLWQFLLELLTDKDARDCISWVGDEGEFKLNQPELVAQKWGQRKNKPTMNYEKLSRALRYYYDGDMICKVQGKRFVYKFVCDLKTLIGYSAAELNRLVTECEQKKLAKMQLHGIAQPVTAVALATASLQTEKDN
Procedure, shortened: as §1

ERG = target: T4, ERG (Homo sapiens, UniProt P11308 1-479)
T4 sequence: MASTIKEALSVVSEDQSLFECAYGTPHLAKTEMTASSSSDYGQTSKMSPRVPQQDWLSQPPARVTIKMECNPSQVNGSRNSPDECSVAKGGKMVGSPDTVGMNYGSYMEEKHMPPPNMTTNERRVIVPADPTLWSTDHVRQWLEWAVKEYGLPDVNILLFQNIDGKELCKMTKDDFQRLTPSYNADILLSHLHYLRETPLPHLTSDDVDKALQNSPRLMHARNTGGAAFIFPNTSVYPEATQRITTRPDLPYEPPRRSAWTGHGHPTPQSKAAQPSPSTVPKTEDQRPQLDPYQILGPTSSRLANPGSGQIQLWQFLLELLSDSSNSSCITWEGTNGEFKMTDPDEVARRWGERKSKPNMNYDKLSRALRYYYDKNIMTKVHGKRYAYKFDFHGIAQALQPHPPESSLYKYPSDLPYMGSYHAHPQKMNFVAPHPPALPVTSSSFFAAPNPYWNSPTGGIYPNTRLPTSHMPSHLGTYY
Procedure, shortened: as §1

ELF1 = ELF1 (Homo sapiens, UniProt P32519 1-619)
Procedure, shortened: as §1

EHF = target: T5, EHF (Homo sapiens, UniProt Q9NZC4 1-300)
T5 sequence: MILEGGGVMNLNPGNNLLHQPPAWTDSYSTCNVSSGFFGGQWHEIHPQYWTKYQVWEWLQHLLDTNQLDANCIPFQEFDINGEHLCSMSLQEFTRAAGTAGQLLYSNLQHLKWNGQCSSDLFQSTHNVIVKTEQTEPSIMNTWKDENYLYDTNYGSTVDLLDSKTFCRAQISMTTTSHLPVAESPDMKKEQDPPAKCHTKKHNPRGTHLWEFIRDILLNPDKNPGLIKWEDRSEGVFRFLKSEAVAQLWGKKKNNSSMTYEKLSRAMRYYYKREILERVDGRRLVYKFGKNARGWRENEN
Procedure, shortened: as §1

ELK3 = target: T6, ELK3 (Homo sapiens, UniProt P41970 1-407)
T6 sequence: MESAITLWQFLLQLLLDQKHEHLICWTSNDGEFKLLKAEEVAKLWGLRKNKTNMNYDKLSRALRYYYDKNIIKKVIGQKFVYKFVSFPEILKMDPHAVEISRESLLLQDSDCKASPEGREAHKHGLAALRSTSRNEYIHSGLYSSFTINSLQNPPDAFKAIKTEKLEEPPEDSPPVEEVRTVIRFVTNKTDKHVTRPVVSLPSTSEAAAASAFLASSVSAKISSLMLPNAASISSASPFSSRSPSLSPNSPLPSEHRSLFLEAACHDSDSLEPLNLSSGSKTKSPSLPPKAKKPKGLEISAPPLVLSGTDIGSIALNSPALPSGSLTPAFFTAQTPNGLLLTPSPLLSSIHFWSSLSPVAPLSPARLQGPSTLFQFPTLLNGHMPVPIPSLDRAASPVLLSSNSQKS
Procedure, shortened: as §1

ETV5 = ETV5 (Homo sapiens, UniProt P41161 1-510)
Procedure, shortened: as §1

ELF4 = ELF4 (Homo sapiens, UniProt Q99607 1-663)
Procedure, shortened: as §1

ETV2 = target: T7, ETV2 (Homo sapiens, UniProt O00321 1-342)
T7 sequence: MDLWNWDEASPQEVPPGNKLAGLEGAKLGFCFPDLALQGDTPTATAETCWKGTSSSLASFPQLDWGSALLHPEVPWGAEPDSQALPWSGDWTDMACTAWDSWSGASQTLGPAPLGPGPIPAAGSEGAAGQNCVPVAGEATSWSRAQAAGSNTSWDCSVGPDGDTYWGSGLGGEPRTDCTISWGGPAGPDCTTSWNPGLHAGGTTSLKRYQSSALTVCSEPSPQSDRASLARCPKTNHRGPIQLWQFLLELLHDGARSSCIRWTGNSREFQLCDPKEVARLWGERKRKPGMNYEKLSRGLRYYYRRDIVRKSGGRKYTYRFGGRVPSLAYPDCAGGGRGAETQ
Procedure, shortened: as §1

ERF = target: T8, ERF (Homo sapiens, UniProt P50548 1-548)
T8 sequence: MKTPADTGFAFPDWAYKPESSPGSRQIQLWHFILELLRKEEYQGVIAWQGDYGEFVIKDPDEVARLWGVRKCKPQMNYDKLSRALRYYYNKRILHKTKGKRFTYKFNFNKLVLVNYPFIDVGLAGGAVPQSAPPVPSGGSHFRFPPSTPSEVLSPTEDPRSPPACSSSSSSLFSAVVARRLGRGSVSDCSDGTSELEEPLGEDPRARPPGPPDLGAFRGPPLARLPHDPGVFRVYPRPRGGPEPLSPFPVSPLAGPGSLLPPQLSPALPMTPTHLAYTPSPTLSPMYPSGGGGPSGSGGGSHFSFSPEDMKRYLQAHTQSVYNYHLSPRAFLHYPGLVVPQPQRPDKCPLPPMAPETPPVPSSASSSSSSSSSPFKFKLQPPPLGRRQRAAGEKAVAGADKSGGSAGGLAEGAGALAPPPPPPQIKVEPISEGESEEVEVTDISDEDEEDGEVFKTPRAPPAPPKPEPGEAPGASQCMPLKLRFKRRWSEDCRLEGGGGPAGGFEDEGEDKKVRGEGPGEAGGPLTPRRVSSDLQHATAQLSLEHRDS
Procedure, shortened: as §1

ETV3L = target: T9, ETV3L (Homo sapiens, UniProt Q6ZN32 1-361)
T9 sequence: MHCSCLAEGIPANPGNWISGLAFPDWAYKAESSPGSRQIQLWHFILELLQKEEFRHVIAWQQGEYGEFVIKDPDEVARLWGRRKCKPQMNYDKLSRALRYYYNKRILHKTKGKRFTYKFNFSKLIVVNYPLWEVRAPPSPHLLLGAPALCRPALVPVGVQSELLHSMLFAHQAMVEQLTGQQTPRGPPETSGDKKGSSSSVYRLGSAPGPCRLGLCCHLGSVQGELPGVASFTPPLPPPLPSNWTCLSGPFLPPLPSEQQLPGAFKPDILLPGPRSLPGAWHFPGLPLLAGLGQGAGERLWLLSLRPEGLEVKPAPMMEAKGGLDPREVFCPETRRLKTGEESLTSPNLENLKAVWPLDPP
Procedure, shortened: as §1

ETS2 = target: T10, ETS2 (Homo sapiens, UniProt P15036 1-469)
T10 sequence: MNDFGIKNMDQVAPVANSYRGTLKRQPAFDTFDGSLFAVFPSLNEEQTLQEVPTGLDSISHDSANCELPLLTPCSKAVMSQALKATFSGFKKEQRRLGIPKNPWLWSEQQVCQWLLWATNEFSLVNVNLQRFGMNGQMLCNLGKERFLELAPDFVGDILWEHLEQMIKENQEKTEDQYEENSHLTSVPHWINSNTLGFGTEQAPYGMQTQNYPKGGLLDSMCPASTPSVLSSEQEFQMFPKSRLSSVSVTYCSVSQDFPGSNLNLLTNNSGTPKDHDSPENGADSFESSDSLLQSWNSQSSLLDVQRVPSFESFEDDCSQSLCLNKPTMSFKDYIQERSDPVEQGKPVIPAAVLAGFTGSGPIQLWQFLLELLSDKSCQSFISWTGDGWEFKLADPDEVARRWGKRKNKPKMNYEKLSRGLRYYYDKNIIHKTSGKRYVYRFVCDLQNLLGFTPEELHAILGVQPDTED
Procedure, shortened: as §1

ETV7 = target: T11, ETV7 (Homo sapiens, UniProt Q9Y603 1-341)
T11 sequence: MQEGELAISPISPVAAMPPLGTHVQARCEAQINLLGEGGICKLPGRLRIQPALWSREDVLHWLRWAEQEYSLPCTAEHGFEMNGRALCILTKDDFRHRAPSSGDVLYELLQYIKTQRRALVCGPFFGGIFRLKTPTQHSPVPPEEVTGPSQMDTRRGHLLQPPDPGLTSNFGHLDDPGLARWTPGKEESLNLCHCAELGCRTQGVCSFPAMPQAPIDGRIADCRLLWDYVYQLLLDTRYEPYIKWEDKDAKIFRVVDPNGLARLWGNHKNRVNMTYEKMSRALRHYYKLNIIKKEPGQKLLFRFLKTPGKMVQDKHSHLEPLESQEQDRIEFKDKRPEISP
Procedure, shortened: as §1

SPI1 = SPI1 (Homo sapiens, UniProt P17947 1-270)
Procedure, shortened: as §1

SPIB = SPIB (Homo sapiens, UniProt Q01892 1-262)
Procedure, shortened: as §1

ETV1 = ETV1 (Homo sapiens, UniProt P50549 1-477)
Procedure, shortened: as §1

ETV5, sequence (P41161 whole entry): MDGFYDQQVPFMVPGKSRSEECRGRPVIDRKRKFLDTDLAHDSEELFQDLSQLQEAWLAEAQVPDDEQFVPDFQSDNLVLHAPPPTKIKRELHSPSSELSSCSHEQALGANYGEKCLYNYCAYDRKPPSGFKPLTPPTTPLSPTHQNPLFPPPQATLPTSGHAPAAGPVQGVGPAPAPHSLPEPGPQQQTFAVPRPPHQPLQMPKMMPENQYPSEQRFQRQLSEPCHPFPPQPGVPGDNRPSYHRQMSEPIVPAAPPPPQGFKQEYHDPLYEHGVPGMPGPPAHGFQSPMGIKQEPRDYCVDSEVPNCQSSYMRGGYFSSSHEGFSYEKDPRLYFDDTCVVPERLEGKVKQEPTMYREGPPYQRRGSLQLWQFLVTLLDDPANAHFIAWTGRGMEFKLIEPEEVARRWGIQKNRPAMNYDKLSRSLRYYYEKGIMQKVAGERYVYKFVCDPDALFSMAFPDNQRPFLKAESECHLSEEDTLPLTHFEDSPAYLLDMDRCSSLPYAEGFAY
ELF1, sequence (P32519 whole entry): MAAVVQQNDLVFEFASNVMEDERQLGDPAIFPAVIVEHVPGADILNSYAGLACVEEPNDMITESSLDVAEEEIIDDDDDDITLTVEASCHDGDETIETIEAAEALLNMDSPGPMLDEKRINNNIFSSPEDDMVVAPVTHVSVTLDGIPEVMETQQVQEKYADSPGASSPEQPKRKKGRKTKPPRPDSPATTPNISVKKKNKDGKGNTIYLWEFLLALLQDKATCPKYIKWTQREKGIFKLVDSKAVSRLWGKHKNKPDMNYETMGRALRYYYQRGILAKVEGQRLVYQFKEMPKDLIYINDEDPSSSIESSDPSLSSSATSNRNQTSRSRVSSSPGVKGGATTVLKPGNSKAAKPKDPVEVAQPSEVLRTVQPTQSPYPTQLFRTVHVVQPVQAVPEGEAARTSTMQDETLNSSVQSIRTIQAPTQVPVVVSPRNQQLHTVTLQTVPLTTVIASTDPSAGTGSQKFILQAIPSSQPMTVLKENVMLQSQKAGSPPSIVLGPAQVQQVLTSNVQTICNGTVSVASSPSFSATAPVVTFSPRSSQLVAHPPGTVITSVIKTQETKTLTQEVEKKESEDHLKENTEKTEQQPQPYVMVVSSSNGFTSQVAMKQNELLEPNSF
ELF4, sequence (Q99607 whole entry): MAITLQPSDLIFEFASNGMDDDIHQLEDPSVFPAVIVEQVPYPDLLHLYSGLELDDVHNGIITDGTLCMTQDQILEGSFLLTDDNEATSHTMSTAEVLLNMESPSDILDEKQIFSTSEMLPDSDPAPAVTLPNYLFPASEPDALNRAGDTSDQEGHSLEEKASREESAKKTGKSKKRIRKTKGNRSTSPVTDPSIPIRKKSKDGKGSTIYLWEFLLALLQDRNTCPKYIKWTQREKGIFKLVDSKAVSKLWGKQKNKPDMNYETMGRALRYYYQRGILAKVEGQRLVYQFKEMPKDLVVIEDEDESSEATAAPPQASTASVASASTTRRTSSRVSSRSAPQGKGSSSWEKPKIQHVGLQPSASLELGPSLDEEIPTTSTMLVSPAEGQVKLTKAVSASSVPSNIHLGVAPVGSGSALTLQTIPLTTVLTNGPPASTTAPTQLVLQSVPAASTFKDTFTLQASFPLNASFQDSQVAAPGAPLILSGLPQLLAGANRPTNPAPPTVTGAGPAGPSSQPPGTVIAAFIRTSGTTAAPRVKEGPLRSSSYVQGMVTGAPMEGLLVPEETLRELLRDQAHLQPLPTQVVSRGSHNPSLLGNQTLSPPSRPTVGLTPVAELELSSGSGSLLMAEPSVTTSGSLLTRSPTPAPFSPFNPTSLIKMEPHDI
SPIB, sequence (Q01892 whole entry): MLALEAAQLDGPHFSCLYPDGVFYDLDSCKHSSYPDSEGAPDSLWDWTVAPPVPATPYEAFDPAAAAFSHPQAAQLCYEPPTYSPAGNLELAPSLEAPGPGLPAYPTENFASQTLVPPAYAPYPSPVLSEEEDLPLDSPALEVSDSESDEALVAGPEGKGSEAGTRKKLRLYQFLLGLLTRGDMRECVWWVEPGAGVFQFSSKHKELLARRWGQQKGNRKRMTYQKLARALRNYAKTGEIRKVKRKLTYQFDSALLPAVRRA
ETV1, sequence (P50549 whole entry): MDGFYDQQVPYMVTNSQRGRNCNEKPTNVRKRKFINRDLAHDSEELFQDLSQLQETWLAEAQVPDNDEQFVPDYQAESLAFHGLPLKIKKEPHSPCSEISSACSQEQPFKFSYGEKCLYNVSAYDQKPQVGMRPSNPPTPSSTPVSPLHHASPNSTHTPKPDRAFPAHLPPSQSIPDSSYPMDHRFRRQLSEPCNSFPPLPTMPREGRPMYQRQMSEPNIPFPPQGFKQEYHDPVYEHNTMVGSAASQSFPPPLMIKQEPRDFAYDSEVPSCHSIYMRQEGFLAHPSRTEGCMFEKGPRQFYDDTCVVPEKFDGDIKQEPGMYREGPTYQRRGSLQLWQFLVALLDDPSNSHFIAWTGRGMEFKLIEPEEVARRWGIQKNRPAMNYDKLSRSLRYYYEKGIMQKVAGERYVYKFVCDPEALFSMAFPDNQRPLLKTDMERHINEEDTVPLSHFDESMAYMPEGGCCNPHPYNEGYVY

Sequence	binding signal (FLI1)	binding signal (ELK1)	binding signal (GABPA)	binding signal (ERG)	binding signal (ELF1)	binding signal (EHF)	binding signal (ELK3)	binding signal (ETV5)	binding signal (ELF4)	binding signal (ETV2)	binding signal (ERF)	binding signal (ETV3L)	binding signal (ETS2)	binding signal (ETV7)	binding signal (SPI1)	binding signal (SPIB)	binding signal (ETV1)
ACAGCA	1.01 fold enrichment (6-mer frequency, TF over GST control)	1.03 fold enrichment (6-mer frequency, TF over GST control)	1.08 fold enrichment (6-mer frequency, TF over GST control)	1 fold enrichment (6-mer frequency, TF over GST control)	1.06 fold enrichment (6-mer frequency, TF over GST control)	1.03 fold enrichment (6-mer frequency, TF over GST control)	1.02 fold enrichment (6-mer frequency, TF over GST control)	1.03 fold enrichment (6-mer frequency, TF over GST control)	1.04 fold enrichment (6-mer frequency, TF over GST control)	1.06 fold enrichment (6-mer frequency, TF over GST control)	1.07 fold enrichment (6-mer frequency, TF over GST control)	1.06 fold enrichment (6-mer frequency, TF over GST control)	1.09 fold enrichment (6-mer frequency, TF over GST control)	1.15 fold enrichment (6-mer frequency, TF over GST control)	–	–	–
GCCTGA	1.05 fold enrichment (6-mer frequency, TF over GST control)	1.13 fold enrichment (6-mer frequency, TF over GST control)	1.11 fold enrichment (6-mer frequency, TF over GST control)	–	1.04 fold enrichment (6-mer frequency, TF over GST control)	–	–	1.09 fold enrichment (6-mer frequency, TF over GST control)	1.06 fold enrichment (6-mer frequency, TF over GST control)	1.03 fold enrichment (6-mer frequency, TF over GST control)	1.07 fold enrichment (6-mer frequency, TF over GST control)	1.12 fold enrichment (6-mer frequency, TF over GST control)	1.02 fold enrichment (6-mer frequency, TF over GST control)	–	1.05 fold enrichment (6-mer frequency, TF over GST control)	1.09 fold enrichment (6-mer frequency, TF over GST control)	1.05 fold enrichment (6-mer frequency, TF over GST control)
